In general, inhibition refers to the relative decrease from the control value, in per cent.

Test [1] in a line: antimalarial activity against Dd2 strain (AID 2302;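 active = growth inhibition above 50% at the single 2 µM test dose, taken to imply half-maximal potency below 2 µM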;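 also: 0% = DMSO untreated growth and 100% = chloroquine plus artemisinin killed control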). The following applies: P. falciparum Dd2 in RBCs, LDH growth readout, 72 h; at 2 µM; hits give high values.
Test [2] in a line: human hepatoma cell viability loss – ATP luminescence, cytotoxicity control for P. falciparum antimalarial project, primary screen (AID 2303;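 active = inhibition above 50%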;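 also: 0% = DMSO wells and 100% = digitonin-killed cells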). As to conditions: HepG2 viability, 24-48 h, at 10 µM, hits give high values.
Test [3] concerns the target L-lactate dehydrogenase (Plasmodium falciparum (isolate CDC / Honduras)) (UniProt Q27743). The experiment in a line: PfLDH activity inhibition – cell lysate, 3D7 strain, counter-screen for P. falciparum growth inhibition project (AID 2304).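 Also: 0% = vehicle and 100% = reference inhibitor.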 As to conditions: P. falciparum 3D7 crude extract, LDH APAD/NBT absorbance; at 2 µM; hits give high values.
Test [4] can be described thus: inhibition of 3D7 malaria parasite growth – strain 3D7 (AID 2306).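 Also: 0% = DMSO wells and 100% = chloroquine plus artemisinin control wells.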 As to conditions: P. falciparum 3D7 erythrocytic growth, LDH absorbance, 72 h; at 2 µM; hits give high values.
Test [5] has as its target Calcium-dependent protein kinase 1 (Plasmodium falciparum (isolate 3D7)) (UniProt P62344). The experiment in a line: PfCDPK1 kinase inhibitors, biochemical, TCAMS library (AID 1159585; cut-off not given, nearly all actives have IC50 up to about 0.98 µM;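 also: inhibitors leave more ATP so luminescence rises with inhibition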). As to conditions: recombinant PfCDPK1, Kinase-Glo ATP depletion luminescence. Background: In Kinase-Glo more light means more ATP remaining.
Test [6] addresses Plasmodium falciparum protein kinase 6 (PK6, PF3D7_1337100) (UniProt Q8IDW1). The experiment in a line: PfPK6 kinase inhibitors, biochemical, TCAMS library (AID 1159586). As to conditions: recombinant PfPK6, Kinase-Glo ATP depletion luminescence.
In test [7] the target is Protein kinase 7 (PK7), Plasmodium falciparum 3D7 (PF3D7_0213400) (UniProt Q7YTF7). The experiment in a line: inhibition of Plasmodium PK7 catalytic activity – biochemical, TCAMS antimalarial set, Kinase-Glo luminescence (AID 1159587). The following applies: recombinant PfPK7, Kinase-Glo ATP depletion luminescence.
Protein kinase 7 (PK7), Plasmodium falciparum 3D7 (PF3D7_0213400), sequence (Q7YTF7 1-343): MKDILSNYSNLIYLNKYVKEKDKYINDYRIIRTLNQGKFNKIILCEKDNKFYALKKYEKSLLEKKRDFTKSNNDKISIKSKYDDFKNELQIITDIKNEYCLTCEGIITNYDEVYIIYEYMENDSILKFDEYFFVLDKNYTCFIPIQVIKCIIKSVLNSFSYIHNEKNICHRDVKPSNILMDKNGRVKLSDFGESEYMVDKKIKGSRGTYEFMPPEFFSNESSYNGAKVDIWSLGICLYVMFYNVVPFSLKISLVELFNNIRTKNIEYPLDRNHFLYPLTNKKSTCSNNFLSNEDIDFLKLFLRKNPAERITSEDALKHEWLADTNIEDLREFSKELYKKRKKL
In test [8] the target is Calcium-dependent protein kinase 4 (Plasmodium falciparum (isolate 3D7)) (UniProt Q8IBS5). The experiment in a line: PfCDPK4 kinase inhibitors, biochemical, TCAMS library (AID 1159588; cut-off not given, nearly all actives have IC50 up to about 0.91 µM). The following applies: recombinant PfCDPK4, Kinase-Glo ATP depletion luminescence.
Calcium-dependent protein kinase 4 (Plasmodium falciparum (isolate 3D7)), sequence (Q8IBS5 whole entry, looked up): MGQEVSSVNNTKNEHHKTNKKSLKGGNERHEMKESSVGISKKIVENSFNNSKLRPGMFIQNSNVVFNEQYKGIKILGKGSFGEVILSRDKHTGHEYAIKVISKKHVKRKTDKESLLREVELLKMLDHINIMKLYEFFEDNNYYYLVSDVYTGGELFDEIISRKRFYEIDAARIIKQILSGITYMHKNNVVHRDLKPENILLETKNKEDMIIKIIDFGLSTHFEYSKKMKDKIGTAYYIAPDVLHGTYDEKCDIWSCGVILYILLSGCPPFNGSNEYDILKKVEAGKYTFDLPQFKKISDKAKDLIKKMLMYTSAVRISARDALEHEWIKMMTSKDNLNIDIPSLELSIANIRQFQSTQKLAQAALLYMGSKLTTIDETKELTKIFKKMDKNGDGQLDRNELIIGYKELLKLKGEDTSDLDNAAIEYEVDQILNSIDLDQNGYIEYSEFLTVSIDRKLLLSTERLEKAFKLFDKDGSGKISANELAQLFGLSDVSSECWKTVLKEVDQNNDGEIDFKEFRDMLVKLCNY

Unmarked numbers belong to inactive results. For some of these results: Results with a measured potency or affinity are listed apart. Active and inactive are the calls of the source. Unless noted, no rule for the calls is given here.

L-lactate dehydrogenase (Plasmodium falciparum (isolate CDC / Honduras)), sequence (Q27743 whole entry, looked up): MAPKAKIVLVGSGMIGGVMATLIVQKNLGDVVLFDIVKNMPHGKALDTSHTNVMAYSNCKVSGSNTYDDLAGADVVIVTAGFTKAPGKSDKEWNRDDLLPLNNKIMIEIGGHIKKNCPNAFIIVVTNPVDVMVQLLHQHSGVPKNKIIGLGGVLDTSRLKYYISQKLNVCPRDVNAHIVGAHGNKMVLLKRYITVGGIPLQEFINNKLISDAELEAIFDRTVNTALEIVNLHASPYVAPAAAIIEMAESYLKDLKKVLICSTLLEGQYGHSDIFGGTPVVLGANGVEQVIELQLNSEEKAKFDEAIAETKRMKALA
Calcium-dependent protein kinase 1 (Plasmodium falciparum (isolate 3D7)), sequence (P62344 whole entry, looked up): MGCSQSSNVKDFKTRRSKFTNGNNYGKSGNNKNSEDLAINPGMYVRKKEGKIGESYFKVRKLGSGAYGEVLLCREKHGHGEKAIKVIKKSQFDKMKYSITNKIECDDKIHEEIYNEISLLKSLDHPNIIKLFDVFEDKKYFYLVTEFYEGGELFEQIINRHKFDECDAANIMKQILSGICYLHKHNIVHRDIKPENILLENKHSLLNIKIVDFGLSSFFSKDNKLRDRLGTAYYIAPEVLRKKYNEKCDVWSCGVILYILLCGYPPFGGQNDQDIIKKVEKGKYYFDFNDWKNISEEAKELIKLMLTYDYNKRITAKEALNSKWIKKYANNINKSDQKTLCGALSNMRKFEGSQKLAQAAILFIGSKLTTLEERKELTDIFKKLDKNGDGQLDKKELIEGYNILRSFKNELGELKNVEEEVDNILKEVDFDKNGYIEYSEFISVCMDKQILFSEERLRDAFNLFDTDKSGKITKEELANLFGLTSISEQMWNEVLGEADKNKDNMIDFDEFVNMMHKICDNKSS
Plasmodium falciparum protein kinase 6 (PK6, PF3D7_1337100), sequence (Q8IDW1 1-305): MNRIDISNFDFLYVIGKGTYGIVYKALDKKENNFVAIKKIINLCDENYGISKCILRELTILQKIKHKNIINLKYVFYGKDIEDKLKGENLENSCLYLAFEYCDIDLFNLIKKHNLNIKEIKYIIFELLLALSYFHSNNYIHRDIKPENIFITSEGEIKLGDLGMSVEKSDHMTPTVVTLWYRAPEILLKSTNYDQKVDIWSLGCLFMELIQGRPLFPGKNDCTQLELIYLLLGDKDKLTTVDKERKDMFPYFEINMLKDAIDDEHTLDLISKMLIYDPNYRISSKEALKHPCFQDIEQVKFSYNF

For the molecule `CN(c1cc(NC(=O)c2ccc(F)cc2)ccn1)C1CCN(Cc2cccc(C#N)c2)CC1`, the growth inhibition in test [1] is 83% (active); in test [4], 97% (active). Also, the inhibition in test [2] was 73% (active); in test [3], 1%. Besides, the result in test [5], in test [6], in test [7] and in test [8] was inactive.

In the case of `O=C(/C=C/c1ccc(Cl)c(Cl)c1)Nc1cccc(CN2CCC(c3c[nH]c4ccccc34)CC2)c1`, the growth inhibition is 91% (active) in test [1] and 99% (active) in test [4]. Moreover, the values for the inhibition in test [2] and in test [3] were 15% and 0%, respectively. In addition, the result in test [5], in test [6], in test [7] and in test [8] was inactive.

Take `C=Cc1cc(OC)c2c(c1)c(=O)oc1c2cc(OC)c2c(O)ccc([C@H]3O[C@H]([C@@H](C)O)[C@H](O)[C@H]3O)c21`: the growth inhibition was 41% in test [1] and 95% (active) in test [4]. The figures for the inhibition in test [2] and in test [3] were 33% and 0%, respectively. In addition, the outcome in test [5], in test [6], in test [7] and in test [8] was inactive.

Take `CCCCOC(C(=O)OCC1CCCN1C)(c1ccccc1)c1ccccc1` (stereo not given): the growth inhibition in test [1] is 2%; in test [4], 100% (active). Besides, the inhibition in test [2] is 3%; in test [3], 6%. Further, the outcome in test [5], in test [6], in test [7] and in test [8] was inactive.

Turning to `COc1ccc(CC(C)NCC(O)c2cccc(Cl)c2F)cc1` (stereo not given), the growth inhibition is 59% (active) in test [1] and 88% (active) in test [4]. In addition, the inhibition in test [2] was 3%; in test [3] it was -6%. Further, the outcome in test [5], in test [6], in test [7] and in test [8] was inactive.

As to `CCCc1cc([C@@H](O)[C@@H]2C[C@@H]3CCN2C[C@@H]3CC)c2ccccc2n1`, the growth inhibition in test [1] is 57% (active); in test [4], 100% (active). The inhibition was 9% in test [2] and 2% in test [3]. The outcome in test [5], in test [6], in test [7] and in test [8] was inactive.

On to `CC[C@H]1CN2CC[C@@H]1C[C@H]2[C@H](O)c1cc(N2CCC(O)CC2)nc2ccc(OC)cc12`, for which the growth inhibition was 92% (active) in test [1] and 99% (active) in test [4]. For the same molecule, the inhibition in test [2] is 15%; in test [3], 3%. Further, the result in test [5], in test [6], in test [7] and in test [8] was inactive.

With `CC(C)CNCc1ccc(-c2cccc(CN(C(=O)NC3CCCCC3)C3CCN(Cc4ccccc4)CC3)c2)cc1`, the growth inhibition is 88% (active) in test [1] and 98% (active) in test [4]. In addition, the results for the inhibition in test [2] and in test [3] were 20% and 2%, respectively. Moreover, the outcome in test [5], in test [6], in test [7] and in test [8] was inactive.

As to `CCCN(CCC)CCOC(=O)C(OCC)(c1ccccc1)c1ccccc1`, the growth inhibition was 0% in test [1] and 97% (active) in test [4]. In addition, the inhibition in test [2] was -2%; in test [3], 0%. The result in test [5], in test [6], in test [7] and in test [8] was inactive.

As to `Cc1c(C)c2c(c(C)c1O)CC[C@@](C)(C(=O)N1CCC(CN3CCC(c4c[nH]c5ccccc45)CC3)CC1)O2`, the growth inhibition in test [1] was 90% (active); in test [4], 98% (active). Further, the results for the inhibition in test [2] and in test [3] were 21% and 3%, respectively. For the same molecule, the outcome in test [5], in test [6], in test [7] and in test [8] was inactive.

In the case of `CC(=O)C1(c2ccccc2)CCN(CCC2(c3ccc(Cl)c(Cl)c3)CN(C(=O)CC(C)C)CCO2)CC1` (stereo not given), the growth inhibition is 94% (active) in test [1] and 92% (active) in test [4]. The inhibition in test [2] is 7%; in test [3], 0%. Besides, the outcome in test [5], in test [6], in test [7] and in test [8] was inactive.

On to `CNCCCCCCOc1ccc(CC(C)NCC(O)c2cccc(C(F)(F)F)c2)cc1` (stereo not given), for which the growth inhibition in test [1] was 79% (active); in test [4], 101% (active). Further, the values for the inhibition in test [2] and in test [3] were 99% (active) and 3%, respectively. Further, the outcome in test [5], in test [6], in test [7] and in test [8] was inactive.

`CC(C)CNCc1ccc(-c2ccc(CN(C(=O)NC3CCCCC3)C3CCN(Cc4ccccc4)CC3)cc2)cc1`: the growth inhibition was 88% (active) in test [1] and 101% (active) in test [4]. Moreover, the inhibition is 39% in test [2] and -1% in test [3]. Besides, the result in test [5], in test [6], in test [7] and in test [8] was inactive.

Turning to `CCOC(C(=O)OCCN(C(C)C)C(C)C)(c1ccccc1)c1ccccc1`, the values for the growth inhibition in test [1] and in test [4] were 4% and 97% (active), respectively. The figures for the inhibition in test [2] and in test [3] were 4% and -2%, respectively. Further, the result in test [5], in test [6], in test [7] and in test [8] was inactive.

On to `Cc1[nH]c2ccc(O)cc2c1C1CCN(CC2CCN(C(=O)/C=C/c3ccc(Cl)c(Cl)c3)CC2)CC1`, for which the growth inhibition in test [1] and in test [4] was 99% (active) in each case. In addition, the inhibition in test [2] was 23%; in test [3], -13%. Also, the outcome in test [5], in test [6], in test [7] and in test [8] was inactive.

As for `CN1CC=C(c2c[nH]c3ccc(OC(=O)c4ccccc4)cc23)C1`, the figures for the growth inhibition in test [1] and in test [4] were 97% (active) and 96% (active), respectively. For the same molecule, the inhibition in test [2] was 12%; in test [3], 1%. The result in test [5], in test [6], in test [7] and in test [8] was inactive.

Consider `O=C(/C=C/c1ccc(Cl)c(Cl)c1)N1CC[C@H]2C[C@H](N3CCC(c4c[nH]c5ccccc45)CC3)CC[C@@H]2C1`, for which the growth inhibition in test [1] was 99% (active); in test [4], 100% (active). Besides, the values for the inhibition in test [2] and in test [3] were 31% and 0%, respectively. The outcome in test [5], in test [6], in test [7] and in test [8] was inactive.

In the case of `O=C(NC1CCC(CN2CCC(c3c[nH]c4ccccc34)CC2)CC1)c1cc(-c2cccc(Cl)c2)n(-c2ccc(Cl)cc2Cl)n1` (stereo not given), the growth inhibition in test [1] is 25%; in test [4], 81% (active). In addition, the figures for the inhibition in test [2] and in test [3] were 53% (active) and -5%, respectively. The result in test [5], in test [6], in test [7] and in test [8] was inactive.

In the case of `CCCCCCCc1cc(O)c2c3c(c(=O)oc2c1)CN(C)CC3`, the growth inhibition in test [1] is 100% (active); in test [4] it was 97% (active). For the same molecule, the values for the inhibition in test [2] and in test [3] were -5% and 3%, respectively. In addition, the result in test [5], in test [6], in test [7] and in test [8] was inactive.

On to `Cc1cc(C(=O)NC2CCN(CC3(c4ccc(Cl)cc4)CCC3)CC2)on1`, for which the growth inhibition in test [1] is 95% (active); in test [4], 98% (active). Besides, the inhibition in test [2] is 5%; in test [3] it was -3%. For the same molecule, the result in test [5], in test [6], in test [7] and in test [8] was inactive.

For the origin of these results see PubChem BioAssay.
